Assay results published in the supplement of paper PMC13380429.

System: Vero E6 infected with SARS-CoV-2
Experiment: inhibition of SARS-CoV-2 cytopathic effect; higher = more antiviral protection, active = above 15
Conditions: 48 h

Measured: inhibition of SARS-CoV-2 cytopathic effect

C[C@]12CCC(=O)C(O)=C1CC[C@@H]1[C@@H]2CC[C@]2(C)C(=O)CC[C@@H]12 [formestane]
inactive: 1 nM -6.07% | 8.33 nM -1.52% | 100 nM 4.22% | 833.33 nM 6.78% | 10000 nM -1.65%

COc1ccc(O)cc1 [mequinol]
inactive: 1 nM 2.15% | 8.33 nM -1.51% | 100 nM 2.67% | 833.33 nM 1.18% | 10000 nM 2.53%

CC=C1C(=O)C[C@H]2[C@@H]3CCC4=CC(=O)CC[C@]4(C)[C@H]3CC[C@]12C
inactive: 1 nM 0.03% | 8.33 nM -0.87% | 100 nM -1.56% | 833.33 nM -0.96% | 10000 nM 4.3%

C=C(C)[C@@H]1CC[C@]2(C(=O)O)CC[C@]3(C)[C@H](CC[C@@H]4[C@@]5(C)CC[C@H](OC(=O)CC(C)(C)C(=O)O)C(C)(C)[C@@H]5CC[C@]43C)[C@@H]12 [bevirimat-dimeglumine]
inactive: 1 nM -1.52% | 8.33 nM 0.9% | 100 nM 2.72% | 833.33 nM 0.6% | 10000 nM -0.27%

CN(CCOc1ccc(C[C@H](Nc2ccccc2C(=O)c2ccccc2)C(=O)O)cc1)c1ccccn1
inactive: 1 nM 2.1% | 8.33 nM 2.86% | 100 nM 0.52% | 833.33 nM 0.58% | 10000 nM -1.74%

Cc1ncc(OC[C@@]2(c3cccc(F)c3)C[C@H]2C(=O)Nc2ccc(F)cn2)c(C)n1 [lemborexant]
inactive: 1 nM -1.6% | 8.33 nM -1.02% | 100 nM -1.75% | 833.33 nM -4.61% | 10000 nM -1.06%

N#Cc1cccc(C(=O)Nc2cc(-c3ccccc3)nn2-c2ccccc2)c1
inactive: 1 nM 1.77% | 8.33 nM 4.71% | 100 nM 3.47% | 833.33 nM 3.43% | 10000 nM 1.98%

COc1cc2ncnc(Nc3cccc(Cl)c3)c2cc1OC [tyrphostin-AG-1478]
active: 10000 nM 17.9%
inactive: 1 nM -0.71% | 8.33 nM -1% | 100 nM -7.3% | 833.33 nM -11.1%

Cc1nnc(C(C)C)n1C1C[C@H]2CC[C@@H](C1)N2CC[C@H](NC(=O)C1CCC(F)(F)CC1)c1ccccc1 (stereo in doubt) [maraviroc]
inactive: 1 nM -2.38% | 8.33 nM -1.45% | 100 nM 1.77% | 833.33 nM -0.21% | 10000 nM 2.92%

CN1CCCC(CN2c3ccccc3Sc3ccccc32)C1 (stereo not given) [mepazine]
inactive: 1 nM -2.3% | 8.33 nM 3.28% | 100 nM 3.56% | 833.33 nM -2.75% | 10000 nM 5.75%

COCCN1CCC(C(=O)NO)(S(=O)(=O)c2ccc(Oc3ccc(OC(F)(F)F)cc3)cc2)CC1
inactive: 1 nM 3.42% | 8.33 nM 2.45% | 100 nM 2.99% | 833.33 nM 3.32% | 10000 nM 1.34%

COc1ccc2c(c1OC)C(=O)O[C@@H]2[C@H]1c2c(cc3c(c2OC)OCO3)CCN1C [noscapine]
inactive: 1 nM -3% | 8.33 nM 0.3% | 100 nM -0.27% | 833.33 nM -0.71% | 10000 nM -2.79%

CCCOc1ccc2c(c1)CC[C@@H]1[C@@H]2CC[C@]2(C)[C@@H](OC)CC[C@@H]12 [promestriene]
inactive: 1 nM -1.76% | 8.33 nM -1.33% | 100 nM -0.65% | 833.33 nM -2.33% | 10000 nM -2.79%

O=C(O)[C@H](CC(=O)N1C[C@H]2CCCC[C@H]2C1)Cc1ccccc1 [mitiglinide]
inactive: 1 nM -0.3% | 8.33 nM -1.42% | 100 nM -1.04% | 833.33 nM -1.17% | 10000 nM 1.67%

N#CC[C@@H](C1CCCC1)n1cc(-c2ncnc3[nH]ccc23)cn1 [ruxolitinib-(S)]
inactive: 1 nM -2.23% | 8.33 nM -0.87% | 100 nM -1.21% | 833.33 nM 0.43% | 10000 nM -3.24%

COC(=O)c1ccc(N2CCN(C)CC2)c(NC(=O)c2cccc(OC)c2)c1
inactive: 1 nM 6.88% | 8.33 nM 6.06% | 100 nM -2.23% | 833.33 nM -3.85% | 10000 nM 1.03%

c1ccc(N2CCN(CCCOc3ccc4c(c3)OCO4)CC2)cc1
inactive: 1 nM -0.84% | 8.33 nM -2.11% | 100 nM -4.95% | 833.33 nM -3.5% | 10000 nM -4.64%

Cc1cc(C(C)(C)CC(C)(C)C)ccc1OCCOCC[N+](C)(C)Cc1ccccc1 [methylbenzethonium-chloride]
inactive: 1 nM -1.31% | 8.33 nM -1.52% | 100 nM -3.07% | 833.33 nM -0.46% | 10000 nM -4.8%

NC1(Cc2ccc(Cl)cc2)CCN(c2ncnc3[nH]ccc23)CC1
inactive: 1 nM -1.05% | 8.33 nM 0.05% | 100 nM -0.65% | 833.33 nM 0.89% | 10000 nM -9.28%

CC(C)(C)c1ccc(S(=O)(=O)Nc2ccc(Cl)cc2C(=O)c2cc[n+]([O-])cc2)cc1 [vercirnon]
inactive: 1 nM 1.28% | 8.33 nM 1.21% | 100 nM 2.63% | 833.33 nM 4.3% | 10000 nM 1.46%

O=C(NC[C@H](O)CO)c1ccncc1Nc1ccc(I)cc1F
inactive: 1 nM -1.62% | 8.33 nM -4.02% | 100 nM -9.84% | 833.33 nM -13.5% | 10000 nM -14.7%

Cc1nnsc1C(=O)Nc1ccc(-n2nc(C(F)(F)F)cc2C(F)(F)F)cc1
inactive: 1 nM -4.22% | 8.33 nM 2.91% | 100 nM 0.56% | 833.33 nM -0.23% | 10000 nM -10.5%

Nc1nc(O)c2[nH]nnc2n1 [azaguanine-8]
inactive: 1 nM 1.2% | 8.33 nM 2% | 100 nM 1.6% | 833.33 nM 1.36% | 10000 nM 6.36%

CCCCCCN(CCCCCC)C(=O)Cc1c(-c2ccc(Cl)cc2)[nH]c2ccc(Cl)cc12
inactive: 1 nM 1.54% | 8.33 nM 2.57% | 100 nM -1.81% | 833.33 nM -0.56% | 10000 nM -0.57%

COC(=O)N[C@H](C(=O)N[C@@H](Cc1ccccc1)[C@@H](O)CN(Cc1ccc(-c2ccccn2)cc1)NC(=O)[C@@H](NC(=O)OC)C(C)(C)C)C(C)(C)C [atazanavir]
inactive: 1 nM -1.78% | 8.33 nM 2.1% | 100 nM 1.84% | 833.33 nM -0.5% | 10000 nM -0.09%

CC1CCN(CC[C@H]2CCCN2S(=O)(=O)c2cccc(O)c2)CC1
inactive: 1 nM 1.41% | 8.33 nM 2.24% | 100 nM 2.25% | 833.33 nM 2.79% | 10000 nM 0.64%

Cc1ccc(C23CNCC2C3)cc1 (stereo not given) [bicifadine]
inactive: 1 nM 0.67% | 8.33 nM -0.49% | 100 nM 0.91% | 833.33 nM -1.53% | 10000 nM -0.3%

O=C(O)C1CN(Cc2ccc(-c3nc4cc(Cc5ccccc5F)ccc4s3)c(F)c2)C1
inactive: 1 nM 1.34% | 8.33 nM 1.1% | 100 nM 2.02% | 833.33 nM 0.03% | 10000 nM 1.58%

CCN(CC)CCCCC1CCN(CC(=O)N2c3ccccc3C(=O)Nc3cccnc32)CC1
inactive: 1 nM -0.6% | 8.33 nM 0.18% | 100 nM -0.52% | 833.33 nM -1.51% | 10000 nM -4.44%

CCCC(=O)Nc1ncnc2c1ncn2[C@@H]1O[C@@H]2COP(=O)(O)O[C@H]2[C@H]1OC(=O)CCC [bucladesine]
inactive: 1 nM -1.3% | 8.33 nM -3.37% | 100 nM -2.82% | 833.33 nM 0.58% | 10000 nM 1.04%

Oc1noc2c1CCNC2 [gaboxadol]
inactive: 1 nM -0.68% | 8.33 nM 2.6% | 100 nM 1.13% | 833.33 nM 0.58% | 10000 nM -2.2%

Nc1nc2c(ncn2[C@@H]2O[C@H](CO)[C@@H](O)[C@H]2O)c(=O)[nH]1 [guanosine]
inactive: 1 nM -3.19% | 8.33 nM -0.4% | 100 nM -0.7% | 833.33 nM -1.53% | 10000 nM 0.09%

CCCCCCCCN=c1ccn(CCCCCCCCCCn2ccc(=NCCCCCCCC)cc2)cc1 [octenidine]
inactive: 1 nM 0.26% | 8.33 nM 2.35% | 100 nM 0% | 833.33 nM -7.17% | 10000 nM -19.8%

CCOc1ccc(-c2nc(-c3cccc4c3CCC4NCCO)no2)cc1OCC (stereo not given)
inactive: 1 nM -0.52% | 8.33 nM 0.67% | 100 nM 1.13% | 833.33 nM 0.77% | 10000 nM 5.33%

CC[C@@H](c1ccc(F)c(F)c1)n1c(C(=O)OC)c(-c2ccno2)[nH]c1=S
inactive: 1 nM 1.31% | 8.33 nM 2.77% | 100 nM 1.18% | 833.33 nM 1.19% | 10000 nM -0.12%

CN1CCN(C(c2ccccc2)c2ccc(Cl)cc2)CC1 (stereo not given) [chlorcyclizine]
inactive: 1 nM -1.24% | 8.33 nM 1.4% | 100 nM -0.05% | 833.33 nM -3.64% | 10000 nM -10.6%

N=C(N)c1ccc(OCCCCCOc2ccc(C(=N)N)cc2)cc1 [pentamidine]
inactive: 1 nM -3.18% | 8.33 nM -3.29% | 100 nM -4.34% | 833.33 nM -11.7% | 10000 nM 1.08%

Cc1nc(=O)c2cc(CN(C)c3ccc(C(=O)N[C@@H](CCC(=O)O)C(=O)O)s3)ccc2[nH]1 [raltitrexed]
inactive: 1 nM -0.77% | 8.33 nM 5.47% | 100 nM 1.2% | 833.33 nM -4.47% | 10000 nM -1.82%

O=C1Nc2ccccc2/C1=C1/Nc2ccccc2C1=O [indirubin]
inactive: 1 nM -0.6% | 8.33 nM -1.11% | 100 nM -0.33% | 833.33 nM 1.04% | 10000 nM 0.51%
